Test [1] can be described thus: qHTS assay to identify small molecule agonists of the hypoxia (HIF-1) signaling pathway - cell viability counter screen (AID 1224844; calls by dose curve; also: nearly all actives have a fitted effect of over 50% in size). An outline of the steps:
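HRE-bla ME-180 cells in medium with 0.5% dialyzed FBS were preincubated 5 hrs at 37C, exposed to compounds for 17 hrs, then viability was read as CellTiter-Glo luminescence after 30 min at room temperature, in the reporter wells.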

Test [2] in a line: qHTS assay to identify small molecule agonists of H2AX (AID 1224845; active = well fitted activation curve with a large enough effect in the signal ratio in the repeat runs, not every such curve was filed as active; the % refers to the signal ratio; also: potency is read from the fitted curve at half-maximal effect). In a few lines:
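Wild-type CHO-K1 cells, plated overnight, exposed 3hr at 37C to 15 concentrations (0.76% DMSO final). Lysed, then HTRF anti-pH2AX (S139) cryptate and anti-H2AX-d2 antibodies, 24 hr room temperature; 665/620 nm emission read.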

A short description of test [3]: qHTS assay to identify small molecule agonists of the hypoxia (HIF-1) signaling pathway (AID 1224846; active = well fitted activation curve with a large enough effect in the signal ratio in the repeat runs, not every such curve was filed as active; the % refers to the signal ratio). An outline of the steps:
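HRE-bla ME-180 cells (beta-lactamase reporter under hypoxia response element) were plated at 2,000 cells/well in medium with 0.5% dialyzed FBS, rested 5 hrs, then given compounds in DMSO for 17 hrs at 37C, 5% CO2. Reporter induction was read with CCF4-AM FRET substrate.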
In general terms: Quantitative high-throughput screening tests each substance at several concentrations.

Test [4] is described as follows: qHTS assay to identify small molecule agonists of H2AX - cell viability counter screen (AID 1224847; calls by dose curve; also: nearly all actives have a fitted effect of over 30% in size; also: potency is read from the fitted curve at half-maximal effect; as to activity change, negative = cytotoxicity: top concentration of the series differs between compounds). In a few lines: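 After overnight plating of 1000 CHO-K1 cells per well, a 15-concentration compound series was applied for 3 hr at 37C. Luminescence from CellTiter-Glo, read following 30 min at room temperature, reflected cell viability.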
The nature of test [5]: qHTS RealTime-Glo MT Cell Viability Assay in HepG2 cells - 24 hour (AID 1224867). Also: nearly all actives have a fitted effect of over 50% in size. Also: potency is read from the fitted curve at half-maximal effect. An outline of the steps:
(§1)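 HepG2 cells (600/well) were dispensed with RealTime-Glo reagents, incubated 5 h at 37 °C, then treated with compounds in DMSO for up to 40 h. Nonlytic NanoLuc luminescence reflecting viable cells was read at each stated time point.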

A short description of test [6]: qHTS RealTime-Glo MT Cell Viability Assay in HEK293 cells - 32 hour (AID 1224868). Also: nearly all actives have a fitted effect of over 50% in size. Also: potency is read from the fitted curve at half-maximal effect. As to activity change, negative = cytotoxic: top concentration of the series differs between compounds. In a few lines:
(§2)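 HEK293 cells seeded with NanoLuc/prosubstrate reagent, rested 5 h at 37 C, then dosed and kept at 37 C up to 40 h. Nonlytic real-time luminescence from viable cells read at 0, 8, 16, 24, 32 and 40 h.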

A short description of test [7]: A CellTox Green Cytotoxicity Assay to monitor cytotoxicity in HEK293 cells - 0 hour (AID 1224869). Also: nearly all actives have a fitted effect of over 50% in size. Also: potency is read from the fitted curve at half-maximal effect. An outline of the steps: (§3)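 HEK293 cells premixed with CellTox Green dye were seeded at 600 cells/well and left 5 h at 37 C/5% CO2 before pin transfer of 23 nL compound in DMSO. Fluorescence from dye bound to dead-cell DNA was read during 40 h treatment.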
Test [8] in a line: qHTS RealTime-Glo MT Cell Viability Assay in HepG2 cells - 40 hour (AID 1224870). Also: nearly all actives have a fitted effect of over 50% in size. Also: potency is read from the fitted curve at half-maximal effect. An outline of the steps: (§4)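 HepG2 cells (600/well) mixed with RealTime-Glo MT reagent, settled 5 h at 37 C/5% CO2 before compound addition. Nonlytic NanoLuc luminescence from viable-cell prosubstrate reduction read repeatedly during 40 h treatment at 37 C.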
Test [9] can be described thus: qHTS RealTime-Glo MT Cell Viability Assay in HEK293 cells - 16 hour (AID 1224872). Also: nearly all actives have a fitted effect of over 50% in size. Also: potency is read from the fitted curve at half-maximal effect. As to activity change, negative = cytotoxicity: top concentration of the series differs between compounds. An outline of the steps:
as §2

Test [10] is described as follows: qHTS RealTime-Glo MT Cell Viability Assay in HepG2 cells - 8 hour (AID 1224873). Also: nearly all actives have a fitted effect of over 55% in size. Also: potency is read from the fitted curve at half-maximal effect. In a few lines: as §4
Test [11] is described as follows: qHTS RealTime-Glo MT Cell Viability Assay in HEK293 cells - 40 hour (AID 1224874). Also: nearly all actives have a fitted effect of over 50% in size. Also: potency is read from the fitted curve at half-maximal effect. The note with it: RealTime-Glo luminescence; max response: stronger effect = lower value. An outline of the steps:
(§5)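 HEK293 cells mixed with RealTime-Glo reagents (NanoLuc plus cell-permeant prosubstrate) at 600 cells/well, preincubated 5 h at 37 C/5% CO2, then given 23 nL compound in DMSO. Nonlytic luminescence from viable cells was read at 0, 8, 16, 24, 32 and 40 h.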

The nature of test [12]: A CellTox Green Cytotoxicity Assay to monitor cytotoxicity in HEK293 cells - 24 hour (AID 1224875). Also: nearly all actives have a fitted effect of over 45% in size. Also: potency is read from the fitted curve at half-maximal effect. An outline of the steps: as §3
Test [13] is described as follows: A CellTox Green Cytotoxicity Assay to monitor cytotoxicity in HepG2 cells - 16 hour (AID 1224876). Also: nearly all actives have a fitted effect of over 45% in size. Also: potency is read from the fitted curve at half-maximal effect. An outline of the steps: (§6)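 HepG2 cells were seeded together with the CellTox Green dye at 600 cells/well, left 5 h at 37 C/5% CO2, then given compounds in DMSO. Fluorescence from dye bound to dead-cell DNA was read repeatedly over 40 h of treatment at 37 C.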
A short description of test [14]: qHTS RealTime-Glo MT Cell Viability Assay in HepG2 cells - 32 hour (AID 1224877). Also: nearly all actives have a fitted effect of over 55% in size. Also: potency is read from the fitted curve at half-maximal effect. An outline of the steps: as §1
Test [15] is described as follows: A CellTox Green Cytotoxicity Assay to monitor cytotoxicity in HepG2 cells - 24 hour (AID 1224878). Also: nearly all actives have a fitted effect of over 45% in size. Also: potency is read from the fitted curve at half-maximal effect. In a few lines: as §6
Test [16] in a line: A CellTox Green Cytotoxicity Assay to monitor cytotoxicity in HepG2 cells - 40 hour (AID 1224879). Also: nearly all actives have a fitted effect of over 40% in size. Also: potency is read from the fitted curve at half-maximal effect. In a few lines:
as §6

A short description of test [17]: qHTS RealTime-Glo MT Cell Viability Assay in HEK293 cells - 0 hour (AID 1224880). Also: top concentration of the series differs between compounds; nearly all actives have a fitted effect of over 45% in size. An outline of the steps: as §5
Test [18] can be described thus: qHTS assay to identify small molecule agonists of the estrogen related receptor (ERR) signaling pathway from Tox21 library (AID 1224849; calls by dose curve; also: nearly all actives have a fitted effect of over 15% in size). The note with it: ERR reporter cell line, ONE-Glo luciferase, 18 h; at 42.5 µM (top of the series). An outline of the steps:
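ERR reporter cell line (NTP) seeded, rested 6 h at 37 C/5% CO2, then pinned with Tox21 compounds in DMSO. After 18 h at 37 C, ONE-Glo luciferase luminescence was read following 30 min at room temperature.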

In test [19] the target is Thyrotropin receptor (Homo sapiens) (UniProt P16473). Nature of the test: qHTS assay to identify small molecule agonists of the thyroid stimulating hormone receptor (TSHR) signaling pathway (AID 1224843; calls by dose curve; also: nearly all actives have a fitted effect of over 45% in size). An outline of the steps: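 Steps: seed 800 TSHR-HEK293 cells per well; add test compound and hold 30 min at ambient temperature; dispense cAMP-d2 then anti-cAMP cryptate; incubate 1 h at ambient; measure fluorescence intensity.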

The values below come from PubChem BioAssay (Tox21).

Values joined by “and” are separate entries in the source; they are usually repeats but may differ in a detail not shown here. Equal values may be shown once. Unmarked numbers belong to inactive results. Records with an inconclusive call do not appear. Active and inactive are the calls of the source. Unless noted, calls follow the shape of the dose curve; as a rule, active = well fitted curve in the direction sought with a large enough effect in the repeat runs; inconclusive = weak or mixed curves; inactive = no such curve, though single readings can be large; an effect the other way counts as inactive or inconclusive.
% is scaled to controls: 0 for no effect and ±100 for the full control effect.

Chain of Thyrotropin receptor (Homo sapiens) (P16473 whole entry, looked up): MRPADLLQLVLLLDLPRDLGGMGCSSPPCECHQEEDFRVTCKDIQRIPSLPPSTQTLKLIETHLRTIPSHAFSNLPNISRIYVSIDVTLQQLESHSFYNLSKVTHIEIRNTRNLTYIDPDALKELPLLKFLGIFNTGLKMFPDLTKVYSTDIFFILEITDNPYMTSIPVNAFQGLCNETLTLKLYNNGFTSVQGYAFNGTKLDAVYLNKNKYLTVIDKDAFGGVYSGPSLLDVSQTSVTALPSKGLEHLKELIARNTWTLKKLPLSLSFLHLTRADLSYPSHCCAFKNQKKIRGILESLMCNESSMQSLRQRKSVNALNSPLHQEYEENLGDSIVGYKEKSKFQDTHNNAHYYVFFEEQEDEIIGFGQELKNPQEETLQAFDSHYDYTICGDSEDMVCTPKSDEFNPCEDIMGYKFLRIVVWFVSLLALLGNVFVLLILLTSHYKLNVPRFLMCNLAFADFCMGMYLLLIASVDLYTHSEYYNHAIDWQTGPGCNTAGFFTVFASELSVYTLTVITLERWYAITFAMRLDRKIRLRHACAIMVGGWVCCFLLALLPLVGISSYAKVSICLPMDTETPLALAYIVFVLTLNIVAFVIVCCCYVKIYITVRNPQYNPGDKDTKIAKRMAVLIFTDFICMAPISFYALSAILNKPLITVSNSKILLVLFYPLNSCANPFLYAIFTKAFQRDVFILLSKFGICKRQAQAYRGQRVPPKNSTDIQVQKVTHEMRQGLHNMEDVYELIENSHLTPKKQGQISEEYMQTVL

As to `Cc1ccc(S(=O)(=O)O)cc1`, the Potency result in test [1], in test [2], in test [4], in test [5], in [6] and in test [7] was “inactive” each time. Further, the Potency entry in test [8], in test [9], in [10], in test [12], in test [13] and in test [14] was “inactive” in each case. Besides, the Potency entry in test [15], in [16] and in [17] was “inactive” in each case. Further, the call in test [3] was inactive. Moreover, the max response in test [11] was 2.66% and 6.16% and 6.13%.

With `CN[C@H]1CC[C@@H](c2ccc(Cl)c(Cl)c2)c2ccccc21`, the Potency entry in [1] and in [7] was “inactive” in each case. Besides, the Potency in test [4] was 49.2 µM (active); in test [5], 23.9 µM (active); in test [6] it was 23.9 µM (active); in [8], 23.9 µM (active); in [11], 23.9 µM (active); in test [13], 19 µM (active). Further, the figures for the Potency in test [15] and in [16] were 19 µM (active) and 16.9 µM (active), respectively. Also, the activity change, positive = activation in [18] was -39%.

Consider `C1CCC(C(CC2CCCCN2)C2CCCCC2)CC1` (stereo not drawn), for which the Potency in [2] was 6.95 µM (active); in test [4], 55.2 µM (active); in test [5], 5.35 µM (active); in [6], 10.7 µM (active); in [8], 5.35 µM (active); in test [9] it was 19 µM (active). Also, the Potency in test [10] was 21.3 µM (active); in test [11], 10.7 µM (active); in test [12], 21.3 µM (active); in test [13], 12 µM (active); in [14], 5.35 µM (active); in test [15] it was 9.52 µM (active). Also, in test [16], the Potency was 5.35 µM (active). Also, the activity change, positive = activation in test [18] was -54.8%. Also, in test [7], the Potency entry is “inactive”.

As to `C[C@](N)(Cc1ccc(O)c(O)c1)C(=O)O`, the Potency result in test [1], in test [4], in test [5], in test [6], in [7] and in [8] was “inactive” each time. Further, the Potency result in test [9], in [10], in test [12], in test [13], in test [15] and in [16] was “inactive” throughout. Besides, the Potency entry in test [17] was “inactive”. The compound was classed as inactive in test [3]. In addition, in [11], the max response is -19.7% and -21.3% and 9.87%.

In the case of `CN1CCC[C@H]1c1cccnc1`, the Potency entry in test [1], in [2], in test [4], in test [5], in test [6] and in test [7] was “inactive” throughout. The Potency entry in [8], in test [9], in test [10], in test [12], in test [13] and in test [15] was “inactive” each time. The Potency entry in test [16] and in test [17] was “inactive” each time. In test [11], the max response was -1.49% and 19.5% and 2.35%.

As for `Nc1ccc2c(c1)CN1C(=O)c3ccccc3C1=N2`, the activation is -0.704% [at 19 µM] in test [19] and 0.64% [at 15.8 µM] in test [3]. The Potency in test [4] was 17 µM (active); in [6], 4.65 µM (active); in test [7] it was 11.7 µM (active); in test [11], 3.69 µM (active); in [12], 10.4 µM (active); in [13] it was 10.4 µM (active). Further, the Potency in test [15] and in test [16] was 10.4 µM (active) throughout. The results for the activity change, negative = cytotoxicity in [5] and in test [17] were -3.47% [at 15.8 µM] and 5.64% [at 15.8 µM], respectively. In addition, the activity change, negative = cytotoxic in test [8] is 1.05% [at 15.8 µM]; in test [14], -0.629% [at 15.8 µM]. Moreover, the viability change, negative = cytotoxic in test [10] was -9.67% [at 15.8 µM].
